A short description of assay [1]: Quantitative High-Throughput drug screen in 47 multiple myeloma cell lines against the NCATS MIPE library collection: U266_ATCC cell viability assay (AID 1919864). Also: nearly all actives have a fitted effect of over 35% in size. An outline of the steps:
(§1)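 MIPE 4.0 approved/investigational drugs; 500 cells/well; 48 h 37 °C humidified 5% CO2; CTG luminescence readout; DMSO = 100%, media = 0% viability.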

Assay [2] in a line: Quantitative High-Throughput drug screen in 47 multiple myeloma cell lines against the NCATS MIPE library collection: XG6_PLB cell viability assay (AID 1919865). Also: nearly all actives have a fitted effect of over 40% in size. An outline of the steps:
as §1

The nature of assay [3]: Quantitative High-Throughput drug screen in 47 multiple myeloma cell lines against the NCATS MIPE library collection: XG1_PLB cell viability assay (AID 1919866). Also: nearly all actives have a fitted effect of over 35% in size. An outline of the steps:
as §1

Assay [4] in a line: Quantitative High-Throughput drug screen in 47 multiple myeloma cell lines against the NCATS MIPE library collection: PE2_PLB cell viability assay (AID 1919869). Also: nearly all actives have a fitted effect of over 35% in size. An outline of the steps: as §1
Assay [5] can be described thus: Quantitative High-Throughput drug screen in 47 multiple myeloma cell lines against the NCATS MIPE library collection: PCM6_Riken cell viability assay (AID 1919870). Also: nearly all actives have a fitted effect of over 30% in size. Put shortly: as §1
Assay [6] can be described thus: Quantitative High-Throughput drug screen in 47 multiple myeloma cell lines against the NCATS MIPE library collection: RPMI8226_ATCC cell viability assay (AID 1919871). Also: nearly all actives have a fitted effect of over 30% in size. Put shortly:
as §1

Assay [7] can be described thus: Quantitative High-Throughput drug screen in 47 multiple myeloma cell lines against the NCATS MIPE library collection: OPM2_DSMZ cell viability assay (AID 1919872). Also: nearly all actives have a fitted effect of over 30% in size. Put shortly:
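We plated 500 myeloma cells per well, pinned in MIPE 4.0 compounds, and incubated for 48 hours at 37C. ATP was then quantified with CellTiter-Glo, with DMSO and media-only wells defining 100% and 0%.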

A short description of assay [8]: Quantitative High-Throughput drug screen in 47 multiple myeloma cell lines against the NCATS MIPE library collection: KMS11_JCRBsus cell viability assay (AID 1919873). Also: nearly all actives have a fitted effect of over 50% in size. Put shortly:
as §1

Assay [9] in a line: Quantitative High-Throughput drug screen in 47 multiple myeloma cell lines against the NCATS MIPE library collection: VP6_DJ cell viability assay (AID 1919867). Also: nearly all actives have a fitted effect of over 40% in size. An outline of the steps: as §1
Assay [10] in a line: Quantitative High-Throughput drug screen in 47 multiple myeloma cell lines against the NCATS MIPE library collection: UTMC2_PLB cell viability assay (AID 1919868). Also: nearly all actives have a fitted effect of over 55% in size. Put shortly: as §1

Structures are written as SMILES. Inconclusive results are not listed. Activity calls are given as the source filed them. Calls follow the shape of the dose curve; as a rule, active = well fitted cell-killing curve with a large enough effect; inconclusive = small, poorly fitted or top-dose-only effect, or effect the other way; inactive = no such curve, though single readings can be large or run the other way. Peptide text beside a SMILES is read from it.
Potency is read from the fitted curve at half-maximal effect.

Regarding `CC1Cc2ccccc2N1NC(=O)c1ccc(Cl)c(S(N)(=O)=O)c1` (centres undefined), in [1], the Potency was 6.62 µM (active). Further, the Potency result in [2], in assay [3], in [4], in assay [5], in assay [6] and in assay [7] was “inactive” each time. In addition, in [8], the Potency result was “inactive”.
With `CCOC(=O)C1=C(O)C(=O)N(Cc2ccccc2)C1`, the Potency result in assay [1], in assay [3], in assay [4], in [5], in assay [7] and in assay [8] was “inactive” throughout. Moreover, the Potency in [6] is 13.2 µM (active).
Take `Cc1cccc(C#Cc2ccccc2)n1`: the Potency result in assay [1] and in [7] was “inactive” each time. Also, the values for the Potency in [3] and in assay [6] were 14.8 µM (active) and 3.72 µM (active), respectively.
`O=c1c(O)c(-c2ccc(O)cc2O)oc2cc(O)cc(O)c12`: the Potency result in assay [1], in [2], in [6], in assay [7] and in [8] was “inactive” throughout. Besides, the Potency in assay [3] is 0.833 µM (active).
For `O=C(O)CCNC(=O)c1ccc(N=Nc2ccc(O)c(C(=O)O)c2)cc1`, the Potency in assay [1] was 13.2 µM (active). The Potency entry in assay [3], in assay [9], in assay [4], in assay [5], in assay [6] and in assay [7] was “inactive” in each case. Further, in assay [8], the Potency result is “inactive”.
Consider `O=c1ccc2ccc(O)c(O)c2o1`, for which the Potency in assay [1] was 9.35 µM (active); in [3] it was 4.18 µM (active); in [4], 13.2 µM (active). The Potency entry in assay [6], in assay [7] and in [8] was “inactive” each time.
`COC(=O)[C@H](Cc1ccccc1)NC(=O)[C@@H](N)CC(=O)O` (H-Asp-Phe-OMe): the Potency entry in assay [1], in assay [3], in [4] and in [7] was “inactive” each time. Further, the Potency in [2] was 14.8 µM (active).
In the case of `Oc1ccc2ccccc2c1SSc1c(O)ccc2ccccc12`, the Potency is 20.9 µM (active) in assay [1]; 10.5 µM (active) in [2]; 11.8 µM (active) in assay [3]; 7.43 µM (active) in assay [4]; 13.2 µM (active) in assay [5]; 26.4 µM (active) in assay [6]. For the same compound, the Potency in assay [8] was 13.2 µM (active).
Turning to `CCCCCCCCOc1ccccc1C(=O)Nc1ccc(C(=O)OCC[N+](C)(CC)CC)cc1`, the Potency in assay [1] was 20.9 µM (active); in assay [3], 16.6 µM (active); in assay [10], 16.6 µM (active); in assay [4], 16.6 µM (active); in assay [8], 18.7 µM (active).
In the case of `C[C@H](Cc1ccc(O)c(O)c1)[C@@H](C)Cc1ccc(O)c(O)c1`, the Potency in assay [1] is 16.6 µM (active); in assay [2], 11.8 µM (active); in assay [3] it was 20.9 µM (active); in assay [9] it was 16.6 µM (active); in assay [4], 11.8 µM (active); in [6], 10.5 µM (active). For the same compound, the Potency in assay [7] and in assay [8] was 18.7 µM (active) each time.
Consider `Cc1cccc(-c2[nH]ncc2-c2ccc3ncccc3n2)n1`, for which the Potency result in [1], in [2], in [9], in [6] and in assay [7] was “inactive” each time.
Consider `O=C1c2c(O)cc(O)cc2OC(c2ccc(O)c(O)c2)C1O` (centres undefined), for which the Potency entry in assay [1], in assay [3], in assay [9], in assay [6] and in assay [8] was “inactive” throughout.
Take `Cc1cccc(C)c1OCC(=O)N[C@@H](Cc1ccccc1)[C@@H](O)C[C@H](Cc1ccccc1)NC(=O)[C@H](C(C)C)N1CCCNC1=O`: the Potency result in assay [1] is “inactive”. The Potency in assay [3] and in [8] was 20.9 µM (active) throughout.
As for `Nc1cccc2c1CN(C1CCC(=O)NC1=O)C2=O` (centres undefined), the Potency entry in [1], in assay [2], in assay [5] and in [7] was “inactive” each time. The Potency in assay [3] was 3.03 µM (active).
As to `NCCCCNCCCN`, the Potency was 7.43 µM (active) in assay [1]; 20.9 µM (active) in assay [3]; 26.4 µM (active) in assay [9]; 16.6 µM (active) in assay [4]; 16.6 µM (active) in assay [5]; 23.5 µM (active) in assay [6].
Turning to `CC1(C)NC(=O)N(c2ccc([N+](=O)[O-])c(C(F)(F)F)c2)C1=O`, the Potency entry in [1], in assay [2] and in [3] was “inactive” throughout.
In the case of `CC(C)[C@H](N)C(=O)OCCOCn1cnc2c(=O)[nH]c(N)nc21`, the Potency entry in assay [1], in assay [4], in [5], in assay [6] and in assay [7] was “inactive” in each case.
As for `COc1cc2nc(N3CCN(C(=O)C4CCCO4)CC3)nc(N)c2cc1OC` (centres undefined), the Potency result in assay [1], in assay [4], in [6] and in assay [7] was “inactive” each time.
For `CCN(CC)C(=S)SSC(=S)N(CC)CC`, the Potency was 0.001 µM (active) in [2]; 0.001 µM (active) in [3]; 0.0118 µM (active) in assay [10]; 0.0187 µM (active) in [6]; 0.0418 µM (active) in assay [7]; 0.003 µM (active) in assay [8].
For `COC1=C(OC)C(=O)C(CCCCCCCCCCO)=C(C)C1=O`, the Potency was 20.9 µM (active) in [2]; 16.6 µM (active) in assay [3]; 14.8 µM (active) in [9]; 26.4 µM (active) in assay [10]; 26.4 µM (active) in [4]; 16.6 µM (active) in assay [5]. For the same compound, the Potency in assay [8] was 14.8 µM (active). Moreover, the Potency result in assay [6] and in assay [7] was “inactive” each time.
As to `CN(C)c1ccc(O)c2c1C[C@H]1C[C@H]3[C@H](N(C)C)C(=O)C(C(N)=O)=C(O)[C@@]3(O)C(=O)C1=C2O`, the Potency is 5.9 µM (active) in [1] and 20.9 µM (active) in [4].
For `NS(=O)(=O)c1cc(C(=O)O)c(NCc2ccco2)cc1Cl`, the Potency entry in [2], in [3], in [4], in assay [5] and in assay [6] was “inactive” throughout.
`Cc1cc2c(s1)Nc1ccccc1N=C2N1CCN(C)CC1`: the Potency result in assay [2], in assay [3], in assay [10], in [4], in assay [5] and in assay [6] was “inactive” throughout. Besides, in assay [8], the Potency entry is “inactive”.
Consider `COc1cc2c(N3CCN(C(=O)Nc4ccc(OC(C)C)cc4)CC3)ncnc2cc1OCCCN1CCCCC1`, for which the Potency in [2] is 18.7 µM (active); in assay [3], 13.2 µM (active); in [9], 8.33 µM (active); in [10], 4.18 µM (active); in assay [4] it was 16.6 µM (active); in assay [5], 6.62 µM (active). Also, the Potency in assay [8] was 26.4 µM (active).
With `CCOC(=O)C1=C[C@@H](OC(CC)CC)[C@H](NC(C)=O)[C@@H](N)C1`, the Potency result in [2], in assay [3], in assay [9], in assay [4], in [5] and in assay [6] was “inactive” throughout. Moreover, the Potency entry in assay [7] and in assay [8] was “inactive” throughout.

Values taken from PubChem BioAssay (NCATS).
